HSF1 activator: increases HSF-1 driven luciferase reporter signal; 300,000 tested, 1.7% active; activation, % at 9 µM; NIH3T3-HGL HSF-1 luciferase reporter, MG132, 8 h; 100% = twice DMSO control signal; AID 504408;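 active means mean replicate activation of at least 50% with a set share of replicates each reaching 50%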
HSP90 refold inh: blocks HSP90-mediated luciferase refolding in reticulocyte lysate. Rabbit reticulocyte lysate, luciferase refolding luminescence, 3 h. 290,000 tested, 0.91% active. inhibition, % at 5.6 µM;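 active means inhibition above the screen-wide mean plus 3 SD, computed separately per campaign, cut at about 16% in these data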;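 further: inhibitors lower the luminescence because luciferase stays unfolded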
TWEAK Fn14 block: blocks TWEAK-Fn14 interaction in a reporter cell assay | TWEAK-stimulated Fn14 reporter cells, luciferase luminescence, 8 h | inhibition, % at 10 µM | 360,000 tested, 2% active | AID 1159606; in the data active means inhibition above about 50%
EBV LMP1 NFkB: inhibitors of Epstein-Barr LMP1-induced NF-kappaB reporter; inhibition, % at 12.5 µM; LMP1-induced NF-kappaB luciferase reporter cells, luminescence; 350,000 tested, 0.69% active; in the data active means inhibition above about 41%
HSF1 inhib: HSF1 inhibition | NIH3T3-HGL HSE-luciferase, MG132-induced, luminescence 8 h; active compounds read low | activity change, negative = inhibition, % at 7.5 µM (by protocol) | 300,000 tested, 0.77% active | AID 2098;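 active means more than half of replicate wells show activity change below -50%, luminescence cut by over half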;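 further: luciferase reports HSF-1 transcriptional activity via heat shock element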
TROY NFkB inh: blocks TROY-dependent signaling in reporter cells. Q293 LMP1-TROYcd NF-kB luciferase reporter, 4 h. inhibition, % at 10 µM. 360,000 tested, 0.98% active;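 active means compounds whose plate-normalised and pattern-corrected inhibition of the luciferase reporter signal at the single screening dose is 50% or more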
A number is an active result; 0 = inactive; ? = inconclusive; - = no result shown. The list is not random: actives were taken first. Their share in the collection is about 4.7%.

SMILES | HSF1 activator | HSP90 refold inh | TWEAK Fn14 block | EBV LMP1 NFkB | HSF1 inhib | TROY NFkB inh
CC(C)(C)c1ccc(C(=O)NC(=S)NNC(=O)c2cccs2)cc1 | 0 | 0 | 0 | 0 | -59.8 | 0
COc1cccc(CNC(=O)c2ccc(F)c(S(=O)(=O)N3CCCCC3)c2)c1 | - | - | 0 | 0 | - | 0
O=C(CCc1nnc(CCCc2ccccc2)o1)NC(C1CC1)C1CC1 | 64.9 | 0 | 0 | 0 | 0 | 0
CC(C(=O)Nc1ccccc1Br)N1c2cccc3cccc(c23)S1(=O)=O (stereo not given) | 67 | 0 | 0 | 0 | 0 | 0
C/C(=N/Nc1ccc(C(=O)c2c(C)cc3ccccn23)cc1[N+](=O)[O-])c1ccc(O)cc1 | - | - | 53.0 | 0 | - | 0
COc1ccc([C@@H]2C[C@H]3[C@@H](CN2S(=O)(=O)c2ccccc2)C(=O)C[C@@H](c2ccccc2F)N3S(=O)(=O)c2ccc(C)cc2)cc1 | - | - | 0 | 0 | - | 0
O=C(NCCN1CCOCC1)c1ccc(Cl)c(S(=O)(=O)N2CCCCCC2)c1 | 0 | 0 | 66 | 0 | 0 | -
CC(=O)NC(c1ccccc1)c1nc(-c2ccc3ccccc3c2)cs1 (stereo not given) | - | - | 0 | - | - | 0
CCOC(=O)Nc1ccc2c(c1)N(C(=O)CCN(CC)CC)c1ccccc1S2=O (stereo not given) | 0 | 0 | 64 | 0 | 0 | 54
O=C(CC1c2ccccc2C=C(c2ccsc2)N1c1ccc(-c2cccnc2)cc1)C1CC1 (stereo not given) | - | - | 0 | - | - | 0
CCCNC(=O)C1(C)CCCN(Cc2csc(-c3ccccc3)n2)C1 (stereo not given) | - | - | 0 | - | - | 0
COc1ccc(CCNC(=O)[C@H](CC(C)C)NC(=O)N2CCn3c2nc2ccccc23)cc1OC | 56.1 | 0 | 0 | 0 | 0 | 0
COC(=O)C1CCN(C(=O)c2sc3nc(-c4ccccc4)cn3c2C)CC1 | 0 | 0 | 0 | 0 | -72.0 | 0
CC1OC(CC(=O)O)CC2=C1C(=O)c1c(O)cccc1C2=O (stereo not given) | - | - | 106 | 88 | - | 64
Cc1cc(C(=O)COc2cccnc2[N+](=O)[O-])c(C)n1-c1ccccc1 | 0 | 0 | 90.4 | ? | 0 | 0
C#CCOCCOCCOCCNc1nc(N2CCN(C(=O)CCCCCCCCCCNC(=O)[C@@H](CCSC)n3cc(CCO)nn3)CC2)nc(N2CCN(C(=O)CCCCCCCCCCNC(=O)[C@@H]([C@H](C)O)n3cc(C)nn3)CC2)n1 | - | - | 0 | 0 | - | 0
Cc1ccc(N(C)S(=O)(=O)c2cccc(C(=O)Nc3nc4ccccc4[nH]3)c2)cc1 | 0 | 0 | 54.2 | 0 | 0 | 0
Cc1ccc(NC(=O)CNC(=O)c2ccco2)cc1Cl | 0 | 0 | 0 | 0 | 0 | 0
O=C(CNS(=O)(=O)c1ccccc1F)Nc1ccc(N2CCOCC2)cc1 | 0 | 0 | 0 | 0 | -88 | 0
NCC(c1ccco1)c1c[nH]c2ccccc12 (stereo not given) | 0 | 0 | 0 | 0 | 0 | 0
COc1cccc(/C=N/NC(=O)c2ccc(=O)[nH]n2)c1O | 0 | 0 | 0 | 0 | 0 | 0
CCN(CCNC(=O)C1CCC(=O)N1Cc1ccc(C)cc1)c1ccccc1 (stereo not given) | 0 | 0 | 0 | 0 | 0 | 0
Cc1ccc(NC(=O)COC(=O)[C@H](C)N2C(=O)C3CC=CCC3C2=O)cc1S(=O)(=O)N(C)C (stereo not given in full) | 67.9 | 0 | 0 | 0 | 0 | 0
COc1cccc(C(C(=O)NC2CCCC2)N(Cc2ccccc2OC)C(=O)c2ccco2)c1 (stereo not given) | 0 | 0 | 74 | 0 | 0 | -
C/C(=N\NC(=O)c1c(C)nc2ccccn12)c1ccc(C(C)(C)C)cc1 | 0 | 0 | 0 | 0 | -55 | 0
SMILES | HSF1 activator | HSP90 refold inh | TWEAK Fn14 block | EBV LMP1 NFkB | HSF1 inhib | TROY NFkB inh
COCCNC(=O)C1(C)CCN(C(=O)c2cc(-c3ccccc3)cs2)C1 (stereo not given) | - | - | 0 | - | - | 0
COc1ccc(NC(=O)C2(C)Cc3c(-c4cccc(C(F)(F)F)c4)ccnc3O2)cc1OC (stereo not given) | - | - | 0 | - | - | 0
FC(F)(F)c1ccc(-c2cccc3c2C2CC3CCN2Cc2ccc3c(c2)OCO3)cc1 (stereo not given) | - | - | 0 | - | - | 0
O=C(NCCN1CCOCC1)c1ccc(Cl)c(S(=O)(=O)N2CCCC2)c1 | 0 | 0 | 0 | 0 | 0 | 0
CSc1ccc(CNC(=O)C2(C)CCCN(C(C)=O)C2)cc1 (stereo not given) | - | - | 0 | - | - | 0
CCOC(=O)CNC(=O)N1C[C@H]2CON(C)[C@H]2C[C@H]1c1ccccc1Br | - | - | 0 | 0 | - | 0
COc1ccc(CNC(=O)Nc2nnc([C@@H]3C[C@H](O)[C@@H](CO)O3)s2)cc1 | - | - | 63.5 | - | - | 0
Cc1ccc(NS(=O)(=O)c2cc(C(=O)N3CCc4ccccc4C3)ccc2Cl)cc1 | 67 | 0 | 0 | 0 | 0 | 0
CCOc1ccc(N(C)S(=O)(=O)c2ccc(C)c(C(=O)OCC(=O)c3c[nH]c4ccccc34)c2)cc1 | 0 | 0 | 79 | 0 | 0 | 0
COCCOC(=O)c1c(C)nc(SCC(=O)Nc2ccc(OC)cc2)c(C#N)c1-c1ccco1 | 0 | 0 | 0 | 0 | 0 | 0
Cn1c(=O)c2[nH]c(CCCCCCCc3nc4ccccc4[nH]3)nc2n(C)c1=O | - | - | 0 | 0 | - | 0
COC(=O)c1cccc(NC(=O)c2ccc(S(=O)(=O)N(C)c3ccccc3OC)cc2)c1 | - | - | 0 | 0 | - | 0
Oc1ccc(C=NNC(=S)Nc2ccccc2)nc1 | - | - | 0 | 51 | - | 0
O=C1NC(=S)S/C1=C\c1cc2ccccc2nc1N1CCCCC1 | 0 | 0 | 0 | 0 | 0 | 59
O=C(COC(=O)c1ccc(S(=O)(=O)NCc2ccco2)cc1)Nc1ccccc1 | - | - | 0 | 0 | - | 0
Cc1cc(C(=O)COC(=O)c2ccc[nH]c2=O)c(C)n1-c1ccc(F)cc1 | 0 | 0 | 64 | 0 | 0 | 70
CC1(C)CC(=O)C=C(c2cc3ccccc3s2)C1 | 0 | - | 0 | 0 | 0 | 0
CCc1nc2ccc(C(=O)Nc3ccc(OC)c(OC)c3)cn2c1N(C)CCC(C)C | - | - | 0 | - | - | 0
O=C(Nc1ccc(Cl)c(S(=O)(=O)N2CCOCC2)c1)c1ccc(OCC2CCCO2)cc1 (stereo not given) | 0 | 0 | 99 | 0 | 0 | 77
CCOC(=O)C(=CNc1ccc(C#N)cc1)C(=O)OCC | 60 | 0 | 0 | 0 | 0 | 0
CCCn1c(=O)[nH]c(=O)c2c1nc(-c1ccccc1OC(F)F)n2CCOC | 53 | 0 | 0 | 0 | 0 | 0
O=C(C1COc2ccccc2O1)N1CCN(Cc2ccc(Br)cc2F)CC1 (stereo not given) | 0 | 0 | 63.9 | 0 | 0 | 0
Fc1ccc(-c2nc3ccc(Br)cn3c2Cc2ccsc2)cc1 | - | - | 0 | - | - | 0
Cc1cc(C)[n+](-c2ccc(C(C)C)cc2)c2[nH]c(=O)[nH]c(=O)c12 | 0 | 0 | 0 | 0 | 0 | 0
O=C(/C=C/c1ccc(S(=O)(=O)N2CCOCC2)cc1)NC(=S)Nc1ccc(N2CCOCC2)cc1 | 0 | 0 | 0 | 0 | 0 | 0
SMILES | HSF1 activator | HSP90 refold inh | TWEAK Fn14 block | EBV LMP1 NFkB | HSF1 inhib | TROY NFkB inh
Cc1nonc1NC(=O)CSc1nc(C23CC4CC(CC(C4)C2)C3)nc2ccccc12 | 0 | 0 | 66 | 0 | 0 | 0
CCOC(=O)c1c(C)[nH]c(C)c1C(=O)CSc1nc2ccccc2c(=O)n1-c1ccc(CC)cc1 | 0 | 0 | 50 | 0 | 0 | 0
COc1ccc(NC(=O)CN(C)S(=O)(=O)c2ccc3c(c2)CC(C)N3C(C)=O)c(OC)c1 (stereo not given) | 0 | 0 | 0 | 0 | 0 | 0
COc1cc(SC)ccc1C(=O)Nc1ccccc1 | 0 | 0 | 0 | 0 | 0 | 0
Cc1[nH]c2ccccc2c1C(c1ccccn1)N1CCCC1 (stereo not given) | 0 | 0 | 0 | 0 | 0 | 0
COc1cc(OC)cc(C(=O)NNC(=O)c2ccc3ccccc3n2)c1 | - | - | 0 | 0 | - | 57

Screening data: PubChem BioAssay, several laboratories
